This is one part of a sample in which hits are shown more often than they occur.
ST2 IL33 inh: IL1RL1 inhibition. Q01638. AlphaLISA ST2-Fc/biotin-IL-33 interaction, 1 h. inhibition, % for hits at 17 µM. 78,000 tested, 2.3% active; in the data active = inhibition above about 30%
Target sequence (Q01638 whole entry, looked up): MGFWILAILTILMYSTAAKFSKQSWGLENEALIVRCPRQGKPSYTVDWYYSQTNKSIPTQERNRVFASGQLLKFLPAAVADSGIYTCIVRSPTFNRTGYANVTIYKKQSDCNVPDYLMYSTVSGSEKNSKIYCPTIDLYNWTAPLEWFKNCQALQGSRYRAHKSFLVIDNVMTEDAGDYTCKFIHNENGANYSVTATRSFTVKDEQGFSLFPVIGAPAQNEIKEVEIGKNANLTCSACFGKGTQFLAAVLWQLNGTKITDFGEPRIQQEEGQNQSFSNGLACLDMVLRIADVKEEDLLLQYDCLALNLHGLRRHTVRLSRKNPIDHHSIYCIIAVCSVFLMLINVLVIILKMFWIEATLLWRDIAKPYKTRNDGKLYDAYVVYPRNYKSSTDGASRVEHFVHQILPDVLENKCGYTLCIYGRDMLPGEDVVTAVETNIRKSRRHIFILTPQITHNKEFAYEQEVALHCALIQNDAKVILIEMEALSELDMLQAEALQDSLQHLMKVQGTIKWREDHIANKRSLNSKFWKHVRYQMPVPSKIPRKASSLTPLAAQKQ
A number is an active result; – = inactive; ! = not confirmed by another sample.

SMILES | ST2 IL33 inh
COC(=O)C1=C(N)OC2=C(C(=O)CC(C)(C)C2)C1c1ccccc1 (stereo not drawn) | –
CCCC(=O)N(c1ccc2oc(C)c(C(=O)OC)c2c1)S(=O)(=O)c1ccc2ccccc2c1 | –
Cc1ccc(CNC(=O)CN2CCN(Cc3ccccc3F)S2(=O)=O)cc1 | –
NC(=O)c1ccc(-c2ccccc2CO)nc1 | –
Oc1ccccc1CN1C[C@H](O)C[C@H]1c1nc(-c2ccc3c(c2)OCO3)no1 | –
CN1C[C@@H](NC(=O)c2ccccn2)C[C@H]1c1nc(-c2ccncc2)no1 | –
COc1ccc2c(c1)N(C(=O)C(C)N1C(=O)c3ccccc3C1=O)C(C)(C)C=C2C (stereo not drawn) | –
COc1ccc(-c2cnn(-c3ccccc3)c2N)cc1OC | –
COc1cc(/C=C2\C(=O)NC(=O)N(c3cccc(C)c3)C2=O)cc(Cl)c1O | –
Cc1ccc(C(C)NC(=O)CNCc2cc(F)ccc2F)cc1 (stereo not drawn) | –
OC(COCc1ccc2c(c1)OCO2)CN1CCN(c2cccc(Cl)c2)CC1 (stereo not drawn) | –
Cc1nc(CNC(=O)c2ccc(C3CCCO3)s2)nc2c1CCCC2 (stereo not drawn) | –
O=C1C2CCCCC2C(=O)N1CN1CCOCC1 (stereo not drawn) | –
O=C1Nc2ccccc2C1=Nc1ccc(C(=O)O)cc1 | –
Cc1ccc(-n2c(SC(C)c3ccccc3)nc3c(c2=O)SCC3)cc1 (stereo not drawn) | 31.0%!
CN1C[C@@H](NC(=O)c2ccc(F)cc2)C[C@H]1c1nc(-c2ccccc2)no1 | –
Cn1c2c(c(=O)[nH]c1=O)C(c1ccc([N+](=O)[O-])o1)C1=C(N2)c2ccccc2C1=O (stereo not drawn) | –
COc1ccc(NC(=O)C2CC(=O)N(C)C(=Nc3ccc(Cl)c(Cl)c3)S2)cc1 (stereo not drawn) | –
COc1ccc(-c2nn(-c3ccccc3)cc2CN(C)Cc2cnccn2)c(F)c1 | –
Cc1ccc2c(c1)N(CC(=O)NCc1ccccn1)C(=O)CO2 | –
CCC(=O)N1CCc2cc(Br)cc(S(=O)(=O)NCCCN3CCOCC3)c21 | –
CN(C)c1ccc(/C=c2\sc3nc4ccccc4n3c2=O)cc1 | –
O=C(COc1ccccc1)N1CCN=C1SCc1c(F)cccc1Cl | –
O=C(O)C1=CC(=C(c2ccc(O)c(C(=O)O)c2)c2ccc(O)c(C(=O)O)c2)C=CC1=O | 89.0%
COc1cc(CN2CCCCCC2)c([N+](=O)[O-])cc1OC | –
SMILES | ST2 IL33 inh
COc1ccc(CNc2ccccc2C(=O)O)cc1 | –
Cc1cc(C)c(OCC(O)CN2CCOCC2)c(C)c1 (stereo not drawn) | –
O=C(O)C[C@@H]1CCN(C(=O)Nc2ccccc2)C[C@@H]1CCN1CCN(c2ccc(F)cc2)CC1 | 69.0%
COc1ccc(-c2cc(N3CCN(S(C)(=O)=O)CC3)ncn2)cc1OC | –
CCSCCNc1nc(-c2cccnc2)nc2c1cnn2C | –
CCOc1ccc(/C=c2\sc3n(c2=O)CN(c2ccc4c(c2)OCO4)CN=3)cc1 | 31%
NC(=O)CSc1nc2c([nH]c3ccccc32)c(=O)n1-c1ccc(Cl)cc1 | –
CCCn1cnc2c(cnn2-c2ccc(F)cc2)c1=O | –
Cc1ccccc1Cn1cc(C(=O)NCCCc2scnc2C)nn1 | –
O=C(CN1CCN(Cc2ccc(Cl)cc2)S1(=O)=O)Nc1ccc2c(c1)OCCO2 | –
C[C@@H]1CC[C@@]2(C)C(CO)=CCC[C@@H]2[C@@]1(C)CC/C(=C/C(=O)O)CO | 36%
CC(C)Cn1cc(C(=O)NC2CCCCC2)c2c3ccccc3n(C)c2c1=O | 36%
O=C(Nc1ccccc1C(=O)O)c1ccccc1 | 33.0%
CC(Oc1ccccc1)C(=O)N1CCN(c2ccc([N+](=O)[O-])cc2)CC1 (stereo not drawn) | 48.0%
CC1=C(C(=O)Nc2cccc(C)n2)C(c2ccc(F)cc2)C2=C(CCCC2=O)N1 (stereo not drawn) | –
CN(C)CCNC(=O)C1(O)c2ccccc2NC(=O)N1c1ccccc1 (stereo not drawn) | –
COc1ccccc1N1CCN([C@H]2CN(C(=O)c3ccncc3)C[C@@H]2O)CC1 | –
COc1ccc(C2=N/C(=C\c3cccc(OC)c3OC)C(=O)O2)cc1[N+](=O)[O-] | –
COCCn1cc(C(=O)N2CCN(c3ccccc3)CC2)c2c3ccccc3n(C)c2c1=O | –
COc1cccc(NC(=O)N[C@H]2C[C@@H](c3nc(Cc4ccccc4)no3)N(C)C2)c1 | –
C=CCN1C(=O)c2ccccc2Sc2ccc(C(=O)O)cc21 | –
CCS(=O)(=O)N1CCN(c2ccc([N+](=O)[O-])c(NCc3cccnc3)c2)CC1 | –
CN(C)c1ccc(C2C(C(=O)c3cc4ccccc4o3)=C(O)C(=O)N2CCCn2ccnc2)cc1 (stereo not drawn) | –
O=C(Cc1ccc(-n2c(=O)[nH]c3ccsc3c2=O)cc1)N1CCN(c2ncccn2)CC1 | –
C/C(=C\c1ccccc1)c1nc2ccc([N+](=O)[O-])cc2[nH]1 | –
SMILES | ST2 IL33 inh
CN1CCN(C(=O)c2cc3c(=O)n4ccccc4nc3n2C)CC1 | –
Cn1c(=O)c2c(nc(NCc3ccco3)n2Cc2c(F)cccc2Cl)n(C)c1=O | –
CC(=O)N1c2c(cc(Br)cc2S(=O)(=O)Nc2ccc(F)cc2)CC1C (stereo not drawn) | –
O=C(NCc1ccco1)c1cc2cc3ccc(Cl)cc3nc2o1 | 34%
CC1CCCCN1CCN(C)C(=O)/C=C/c1ccccc1 (stereo not drawn) | –
N#Cc1ccc(/C=C2\NC(=O)N(Cc3ccc(Cl)cc3)C2=O)cc1 | 30.0%
CC(C)CCN1CCN(Cc2nc3ccccc3[nH]2)CC1CCO (stereo not drawn) | –
O=C(Nc1cccc(F)c1)c1ccc(Cl)c(Cl)c1 | –
O=C(CN1C(=O)c2ccccc2S1(=O)=O)N1CCN(C(c2ccccc2)c2ccccc2)CC1 | –
Cc1ccc(-c2ccc(/C=C3/C(=O)NN(c4ccc(F)cc4)C3=O)o2)c([N+](=O)[O-])c1C | 42%
Cn1c(=O)c2cc(S(=O)(=O)NC3CCCCCC3)ccc2n(C)c1=O | –
Cc1noc(C)c1S(=O)(=O)Nc1ccccc1F | –
COc1ccccc1-c1nnc([C@H]2CCN(Cc3cccnc3)C2)o1 | –
Cc1cc(C)c(CNCc2ccc3c(c2)CC(C)O3)c(C)c1CO (stereo not drawn) | –
Cc1ccc(C2C3=C(Nc4c2c(=O)[nH]c(=O)n4C)c2ccccc2C3=O)cc1 (stereo not drawn) | 38.0%
CCN(CC)S(=O)(=O)c1ccc2oc(C(=O)NCc3ccco3)c(C)c2c1 | –
Cc1cc2nc(CSC3CCCCC3)cc(=O)n2o1 | –
O=C(CNS(=O)(=O)c1ccc(Br)s1)NCc1cccnc1 | –
FC(F)(F)C1CN(c2ccc(-c3ccccc3)nn2)CCO1 (stereo not drawn) | 96%
Cc1csc(C(C)N(C)Cc2cn[nH]c2-c2ccc(-c3ccccc3)cc2)n1 (stereo not drawn) | –
O=C1Nc2ccc(Br)cc2/C1=C/c1cccc(F)c1 | 30.0%
CC(=O)N1CCC(N2C[C@H](O)C[C@H]2c2nc(-c3ccc(C(F)(F)F)cc3)no2)CC1 | –
CC(=O)c1ccc(NC(=O)c2ccc(-c3ccccc3)cc2)cc1 | 30.0%

Source: PubChem (Paczesny and Yang Labs, IUPUI and University of Michigan)
